Measured values reported in PubChem BioAssay AID1159580 (chemical genetic matrix, 2015).
Out of some 5,500 compounds screened, about 2,000 (36%) were called active. Not shown: some 18% with an inconclusive outcome. Rule as the data show it: active = normalized growth mostly below about 0.91 (no sharp cut-off); inconclusive = no clear call, values can overlap the other calls; inactive = mostly above about 0.92. The list shows a part of the results.

Test: chemical genetic growth profiling, strain panel (AID 1159580);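 also: tested at 20 µM; growth read once vehicle control cultures reached saturation at 30 °C; 1 = growth at the plate median or of vehicle wells; lower values mean less growth of the strain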
Conditions: growth OD

Measured: normalized growth

COC(=O)CC1C2(C)CC34OC5(C)OC6(C7/C(=C(/O)C(C)C)C(=O)OC(c8ccoc8)C7(C)C(OC(=O)C(C)C)C(OC)C6(O5)C13C)C(OC)C4(OC)C2OC(C)=O (stereo not drawn)
inactive: S. cerevisiae deletion strains, locus YAL013W, strain DEP1, stronger effect = lower value 0.997 | S. cerevisiae deletion strains, locus YBR021W, strain FUR4, stronger effect = lower value 1.02 | S. cerevisiae deletion strains, locus YBR229C, strain ROT2, stronger effect = lower value 1 | S. cerevisiae deletion strains, locus YCL029C, strain bik1, stronger effect = lower value 0.99 | S. cerevisiae deletion strains, locus YDL035C, strain GPR1, stronger effect = lower value 1.02 | S. cerevisiae deletion strains, locus YDL074C, strain BRE1, stronger effect = lower value 1.01 | S. cerevisiae deletion strains, locus YDL101C, strain DUN1, stronger effect = lower value 1.01 | S. cerevisiae deletion strains, locus YDL134C, strain PPH21, stronger effect = lower value 1.01 | S. cerevisiae deletion strains, locus YDL185W, strain tfp1, stronger effect = lower value 0.991 | S. cerevisiae deletion strains, locus YDL192W, strain arf1, stronger effect = lower value 0.994 | S. cerevisiae deletion strains, locus YDR101C, strain arx1, stronger effect = lower value 0.991 | S. cerevisiae deletion strains, locus YDR162C, strain NBP2, stronger effect = lower value 1.01 | S. cerevisiae deletion strains, locus YDR318W, strain mcm21, stronger effect = lower value 0.988 | S. cerevisiae deletion strains, locus YDR388W, stronger effect = lower value 0.995 | S. cerevisiae deletion strains, locus YDR502C, strain sam2, stronger effect = lower value 0.988 | S. cerevisiae deletion strains, locus YEL061C, strain CIN8, stronger effect = lower value 0.994 | S. cerevisiae deletion strains, locus YER110C, stronger effect = lower value 0.988 | S. cerevisiae deletion strains, locus YER155C, strain BEM2, stronger effect = lower value 1 | S. cerevisiae deletion strains, locus YER167W, strain BCK2, stronger effect = lower value 1.02 | S. cerevisiae deletion strains, locus YGL078C, strain dbp3, stronger effect = lower value 0.979 | S. cerevisiae deletion strains, locus YGL086W, strain mad1, stronger effect = lower value 0.975 | S. cerevisiae deletion strains, locus YGL248W, strain PDE1, stronger effect = lower value 1.01 | S. cerevisiae deletion strains, locus YGR078C, strain PAC10, stronger effect = lower value 1.02 | S. cerevisiae deletion strains, locus YGR135W, strain pre9, stronger effect = lower value 0.987 | S. cerevisiae deletion strains, locus YGR229C, strain SMI1, stronger effect = lower value 1 | S. cerevisiae deletion strains, locus YGR252W, strain gcn5, stronger effect = lower value 0.937 | S. cerevisiae deletion strains, locus YHR030C, strain SLT2, stronger effect = lower value 1.01 | S. cerevisiae deletion strains, locus YHR079C, strain IRE1 (second series), stronger effect = lower value 0.985 | S. cerevisiae deletion strains, locus YHR094C, strain hxt1, stronger effect = lower value 0.989 | S. cerevisiae deletion strains, locus YHR129C, strain ARP1, stronger effect = lower value 1.01 | S. cerevisiae deletion strains, locus YHR200W, strain rpn10, stronger effect = lower value 0.99 | S. cerevisiae deletion strains, locus YIL066C, strain RNR3, stronger effect = lower value 1.03 | S. cerevisiae deletion strains, locus YIL073C, strain SPO22, stronger effect = lower value 1.03 | S. cerevisiae deletion strains, locus YIL125W, strain kgd1, stronger effect = lower value 0.991 | S. cerevisiae deletion strains, locus YIR030C, strain dcg1, stronger effect = lower value 0.996 | S. cerevisiae deletion strains, locus YJL095W, strain BCK1, stronger effect = lower value 1.03 | S. cerevisiae deletion strains, locus YJL134W, strain LCB3, stronger effect = lower value 1.01 | S. cerevisiae deletion strains, locus YJL168C, strain set2, stronger effect = lower value 0.986 | S. cerevisiae deletion strains, locus YJL187C, strain SWE1 (second series), stronger effect = lower value 1.01 | S. cerevisiae deletion strains, locus YJR043C, strain POL32, stronger effect = lower value 1.01 | S. cerevisiae deletion strains, locus YJR075W, strain HOC1, stronger effect = lower value 1.01 | S. cerevisiae deletion strains, locus YKL009W, strain mrt4, stronger effect = lower value 0.984 | S. cerevisiae deletion strains, locus YKL068W, stronger effect = lower value 1 | S. cerevisiae deletion strains, locus YKL085W, strain MDH1 (second series), stronger effect = lower value 1 | S. cerevisiae deletion strains, locus YKL085W, strain MDH1, stronger effect = lower value 1 | S. cerevisiae deletion strains, locus YKR001C, strain vps1, stronger effect = lower value 0.988 | S. cerevisiae deletion strains, locus YLR039C, strain RIC1, stronger effect = lower value 1.04 | S. cerevisiae deletion strains, locus YLR058C, strain SHM2, stronger effect = lower value 1.01 | S. cerevisiae deletion strains, locus YLR102C, strain apc9, stronger effect = lower value 0.988 | S. cerevisiae deletion strains, locus YLR262C, strain YPT6, stronger effect = lower value 1.05 | S. cerevisiae deletion strains, locus YLR268W, strain sec22, stronger effect = lower value 0.989 | S. cerevisiae deletion strains, locus YLR330W, strain CHS5, stronger effect = lower value 1.01 | S. cerevisiae deletion strains, locus YLR342W, strain FKS1 (second series), stronger effect = lower value 0.999 | S. cerevisiae deletion strains, locus YLR371W, strain rom2, stronger effect = lower value 0.983 | S. cerevisiae deletion strains, locus YLR418C, strain cdc73, stronger effect = lower value 1.01 | S. cerevisiae deletion strains, locus YML016C, strain PPZ1, stronger effect = lower value 1 | S. cerevisiae deletion strains, locus YML032C, strain rad52, stronger effect = lower value 0.985 | S. cerevisiae deletion strains, locus YML124C, strain tub3, stronger effect = lower value 0.99 | S. cerevisiae deletion strains, locus YMR078C, strain ctf18, stronger effect = lower value 0.994 | S. cerevisiae deletion strains, locus YMR223W, strain ubp8, stronger effect = lower value 0.994 | S. cerevisiae deletion strains, locus YMR307W, strain GAS1, stronger effect = lower value 1.05 | S. cerevisiae deletion strains, locus YNL067W, strain RPL9B, stronger effect = lower value 1 | S. cerevisiae deletion strains, locus YNL233W, strain BNI4, stronger effect = lower value 1.04 | S. cerevisiae deletion strains, locus YNL250W, strain rad50, stronger effect = lower value 1.02 | S. cerevisiae deletion strains, locus YNL271C, strain bni1, stronger effect = lower value 0.992 | S. cerevisiae deletion strains, locus YNL298W, strain CLA4, stronger effect = lower value 0.987 | S. cerevisiae deletion strains, locus YNL307C, strain MCK1, stronger effect = lower value 0.996 | S. cerevisiae deletion strains, locus YNL322C, strain KRE1, stronger effect = lower value 1 | S. cerevisiae deletion strains, locus YNR052C, strain pop2, stronger effect = lower value 0.977 | S. cerevisiae deletion strains, locus YOL012C, strain htz1 0.95 | S. cerevisiae deletion strains, locus YOL147C, strain pex11, stronger effect = lower value 0.984 | S. cerevisiae deletion strains, locus YOR061W, strain CKA2, stronger effect = lower value 1.01 | S. cerevisiae deletion strains, locus YOR069W, strain VPS5, stronger effect = lower value 1.01 | S. cerevisiae deletion strains, locus YOR136W, strain idh2, stronger effect = lower value 0.991 | S. cerevisiae deletion strains, locus YOR144C, strain elg1, stronger effect = lower value 0.989 | S. cerevisiae deletion strains, locus YOR184W, strain ser1, stronger effect = lower value 0.976 | S. cerevisiae deletion strains, locus YOR316C, strain cot1, stronger effect = lower value 0.992 | S. cerevisiae deletion strains, locus YPR119W, strain clb2, stronger effect = lower value 0.982 | S. cerevisiae deletion strains, locus YPR141C, strain kar3, stronger effect = lower value 0.998 | S. cerevisiae deletion strains, locus YPR163C, strain tif3, stronger effect = lower value 0.999 | S. cerevisiae deletion strains, locus YPR167C, strain met16, stronger effect = lower value 0.99 | S. cerevisiae deletion strains, strain wtn01, stronger effect = lower value 0.974 | S. cerevisiae strains, strain wild type, stronger effect = lower value 1.01
